GoLoco inh red: inhibitors of human Gai1-RGS12 GoLoco interaction (red fluorophore); Potency, µM (top dose mostly 61.6 µM), for the others: top-dose activity, negative = inhibition, actives largely listed as inhibitors; 230,000 compounds, 0.44% hits; AID 880; P63096; Gai1:RGS12 GoLoco peptide FP, rhodamine, 10 min; active = well fitted inhibition curve with a large enough effect, not every such curve was filed as active; inactive = no such curve, though single readings can be large or run the other way; note: potency is the fitted concentration of half-maximal effect; % is set by controls: 0 for no effect and ±100 for the full control effect; nearly all actives have a fitted effect of over 30% in size
Target sequence (P63096 whole entry, looked up): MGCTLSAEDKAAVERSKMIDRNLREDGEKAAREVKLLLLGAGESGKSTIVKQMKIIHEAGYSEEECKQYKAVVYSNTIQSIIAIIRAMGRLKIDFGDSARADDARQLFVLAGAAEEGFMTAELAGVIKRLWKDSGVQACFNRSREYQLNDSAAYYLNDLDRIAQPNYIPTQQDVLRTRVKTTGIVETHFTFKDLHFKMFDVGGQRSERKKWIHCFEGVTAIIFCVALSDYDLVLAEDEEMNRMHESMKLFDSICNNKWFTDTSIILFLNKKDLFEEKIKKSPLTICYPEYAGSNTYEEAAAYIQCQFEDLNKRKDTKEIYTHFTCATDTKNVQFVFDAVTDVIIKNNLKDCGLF
HTT cytoprotect: protects HTT-Q103 PC12 cells, measured by ATP | PC12 HTT-Q103 induced, cytoprotection, ATP luminescence, 40 h | AID 1471 | 230,000 compounds, 0.14% hits | Potency, µM (top dose mostly 56.4 µM), without a hit: cytoprotection (ATP increase), most hits filed as activators; note: potency is the fitted concentration of half-maximal effect; % of control where 0% means no effect; nearly all actives have a fitted effect of over 45% in size
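Compounds added alongside 100 nM tebufenozide, which induces toxic Q103 huntingtin exon 1-GFP in stable PC12 cells; surviving cells quantified by luminescent ATP measurement. Medium: phenol red-free DMEM, 5% equine and 5% calf serum.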
ALDH1A1 block: ALDH1A1 (human) enzyme inhibition; P00352; Purified ALDH1A1, NADH fluorescence, propionaldehyde substrate; Potency, µM (series often up to 75.3 µM), without a hit: at the top dose activity, negative = inhibition, usual class: inhibitors; 220,000 compounds, 7.3% hits; active = well fitted inhibition curve with a large enough effect, not every such curve was filed as active; inconclusive = small, poorly fitted or top-dose-only effect, or another doubt; inactive = no such curve, though single readings can be large or run the other way;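 note: potency is the fitted concentration of half-maximal effect; plate controls were no enzyme wells and a reference inhibitor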
PNC inhibitor: blocks assembly of the perinucleolar compartment; PC3M PTB-GFP, PNC prevalence imaging, 16 h; active compounds read low; activity change (PNC), negative = inhibition, % at 10 µM; 140,000 compounds, 3.1% hits; AID 2417;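 active = readout at or below -70, meaning at least 70% loss of cells showing the perinucleolar compartment, a nuclear body marking cancer cells; inconclusive = readout between -30 and a set limit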;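 note: plate controls were DMSO wells for no effect and camptothecin positive control wells for full effect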
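PC3M cells stably expressing PTB-GFP, 750–1000 cells/well, treated 16 h at 37 °C with compound (23 nl of library stock), in duplicate. After paraformaldehyde fixation and Hoechst stain, imaged at 20x; PNC prevalence scored by image analysis.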
HPGD block: HPGD (human) dehydrogenase inhibition | P15428 | purified HPGD, NADH fluorescence kinetic, PGE2 substrate | Potency, µM, for the others: at the top dose activity change, negative = inhibition, hits mostly inhibitors | 150,000 compounds, 4.3% hits; active = well fitted inhibition curve with a large enough effect, not every such curve was filed as active; inconclusive = small, poorly fitted or top-dose-only effect, or another doubt; inactive = no such curve, though single readings can be large or run the other way; note: potency is the fitted concentration of half-maximal effect; % is set by controls: 0 for no effect and ±100 for the full control effect
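20 nM HPGD preincubated 15 min at room temperature with compound in 50 mM Tris-HCl pH 8, 0.01% Tween 20. Started with 1 mM NAD+ and 30 uM prostaglandin E2; NADH fluorescence (360/450 nm) read 5 times over 30-s intervals, last minus first.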
HTT aggregate: inhibitors of mutant huntingtin aggregate formation in PC12 cells | Potency, µM (highest dose often 46.1 µM), for the others: at the highest dose activity change, negative = inhibition, most hits filed as inhibitors | AID 1688 | PC12 HttQ103-GFP aggregates, Acumen cytometry, 40 h | 220,000 compounds, 1.1% hits; note: potency is the fitted concentration of half-maximal effect; % is set by controls: 0 for no effect and ±100 for the full control effect; nearly all actives have a fitted effect of over 60% in size
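PC12/HTTQ103-GFP, ecdysone-inducible; teb 100 nM; cpd qHTS titration; GFP aggregates read on laser cytometer, Ex 488/Em 500-530 nm.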
Active calls of the source: *; u = inconclusive; x = no result shown; [ ] = remark or other dose. Compounds with a hit are over-represented: about 11% of the library has one in this group of screens. Unless noted, calls come from the whole dose curve; as a rule, active = well fitted curve in the direction sought with a large enough effect; inconclusive = small, poorly fitted or top-dose-only effect, or another doubt; inactive = no such curve, though single readings can be large; an effect the other way counts as inactive or inconclusive.

SMILES | GoLoco inh red | HTT cytoprotect | ALDH1A1 block | PNC inhibitor | HPGD block | HTT aggregate
O=C(Cn1cccc1)NCc1cccs1 | 8% | 4% | 7% | -28 | 20µM* | 21%
Cc1cccnc1Nc1ncnc(N)c1[N+](=O)[O-] | 3% | -14% | 14% | x | x | -3%
N#CCCn1c(=O)c(-c2ccccc2)nc2cnc(OCc3ccccc3)nc21 | 4% | -30% | u | x | u | x
CC1CCCN(C(=O)c2ccc3c(=O)n(C4CCCC4)c(=S)[nH]c3c2)C1 (stereo not given) | 5% | -72% | 3.5µM* | x | x | u
COc1ccc(O)c(/C=c2/sc3nc4cc(C)c(C)cc4n3c2=O)c1 | 17% | -26%[0.074 µM] | u | u | 7.9µM* | -9%
O=C(c1ccccn1)N(c1ccccc1)C1(C(=O)NC2CCCCC2)CCCCC1 | -2% | -17% | 5% | x | x | 0%
CS(=O)(=O)c1nc(-c2cccs2)cc(C(F)(F)F)n1 | -2% | -99% | u | 19 | u | 7.1µM*
O=C(NCCCN1CCCCCC1)[C@@H](c1ccccc1)C1CCCCC1 | 7% | -3% | 4% | x | 3% | x
COc1cccc(CC(NC(C)=O)C(=O)NC2CCN(c3nnnn3-c3ccccc3)CC2)c1 (stereo not given) | -4% | -2% | 14µM* | 30 | -6% | 4%
Cc1noc(C)c1COC(=O)c1ccc(N(C)C)cc1 | -9% | -19% | u | x | x | -4%
CSc1nc2ccc(NC(=O)c3ccc(Cl)s3)cc2s1 | 7% | 0%[10 µM] | u | x | x | -17%[9.22 µM]
COc1ccc(C2CC2C(C)=O)cc1 (stereo not given) | -1% | -20% | -4% | x | x | 7%
COc1ccccc1/C=C(/CC(=O)NCc1ccc2c(c1)OCO2)c1nc2ccccc2s1 | 15% | -7%[10 µM] | 1.4µM* | u | -13% | 4%
CCOc1ccc(OCCN2CCCCC2)cc1 | 0% | 12%[0.074 µM] | -6% | -88* | 0% | 3%
O=C(CN1N=C(c2ccccc2)CCC1=O)NCc1ccco1 | 16% | -12%[10 µM] | -7% | 1 | -10% | 12%
C[C@@H](CCC(=O)O)C(=O)O | -5%[14.2 µM] | 0%[10 µM] | 5%[13.5 µM] | x | -3% | x
CC1(C)CC(=O)CC(=O)/C1=N\Nc1c(Cl)cc(Cl)cc1Cl | 9% | -4%[10 µM] | 6.3µM* | u | -4% | 4%
CCOC(=O)c1cc(-c2ccccc2)nn1-c1ccccn1 | 23% | 3% | 13µM* | u | -20% | 15%
O=c1[nH]oc2cc(Cl)ccc12 | 7% | 16%[10 µM] | x | x | x | 10%[9.22 µM]
Cc1[nH]c2ccccc2c1Cc1n[nH]c(=S)n1C | 3% | -13%[1.9 µM] | -12% | 3 | 35µM* | -14%
CCOC(=O)c1ccc(N2NC(=O)/C(=C/c3ccc(OC(=O)c4ccco4)c(OC)c3)C2=O)cc1 | -17% | x | u | u | 13µM* | 11%
COc1cccc(Nc2ncc3nc(-c4ccccc4)c(=O)n(C[C@H]4CCCO4)c3n2)c1 | 6% | -19% | 4% | x | -6% | x
CCN1/C(=C/c2ccc3cc(C)ccc3[n+]2C)Sc2ccc3sccc3c21 | 160% | -51%[10 µM] | u | x | x | -37%[9.22 µM]
COC(=O)C1=C(C)Nc2nnnn2C1c1ccc(Cl)cc1Cl (stereo not given) | 8% | 5% | 8.9µM* | u | -7% | -2%
O=C(N1CCOCC1)N1CCN(C(=O)N(c2ccccc2)c2ccccc2)CC1 | 1% | -2%[10 µM] | u | -26 | 3% | 2%
N[C@@H](Cc1ccccc1)c1nnc(SCc2ccccc2Cl)o1 | 9% | -2% | u | 22 | 28µM* | 12%

Screening data from PubChem BioAssay.
